Bioassay records from PubChem.
Sa helicase inh: S. aureus DNA helicase inhibition; purified S. aureus helicase, fluorescence unwinding assay; inhibition, % (no concentration beside the values); actives 0.05% (n = 120,000); AID 485395; in the data active means inhibition above about 25%, passing the limit was not always enough;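 further: 0% = mean of negative control wells and 100% = mean of positive control wells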
Sa growth 42C: S. aureus growth inhibition; S. aureus RN4220 growth, OD600, 20 h, 42 °C; hits give low values; relative growth, % (concentration not given with the values); actives 0.53% (n = 170,000);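 active means relative growth at most 50% at the other temperature and 20+ points below 30 °C, or under 10% at both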
* = called active by the depositor; . = no result shown. Many of the other results were omitted from the sample, so hits are more common in it than they were.

SMILES | Sa helicase inh | Sa growth 42C
CCN1CCCC1CNC(=O)Nc1ccc(Cl)c(Cl)c1 (stereo not drawn) | 10.0 | 0.6*
Cc1ccc(CNC(=O)c2cccc(N3CCCS3(=O)=O)c2)cc1 | . | 89.5
Cc1ccc2cccc(OC(=O)c3ccccc3F)c2n1 | 19.0 | .
O=C(Oc1cccc2cccnc12)c1ccccc1F | 9.0 | 0.8*
Cc1ccc(NS(=O)(=O)c2cc3[nH]c(=O)c(=O)[nH]c3cc2C)cc1Cl | . | 99.0
Cc1c(Sc2ccc(Cl)cc2)cnn1C(=O)Nc1cccc(C(F)(F)F)c1 | . | 4.5*
Cc1ccc(CSc2n[nH]c(-c3ccccc3O)n2)cc1 | -5.0 | 86.6
Oc1ccc2c(c1)c(-c1ccccc1)nn2-c1ccccc1 | -26.0 | 19.7*
CCCCOc1ccc(C(=O)Nc2nc3c(s2)CC(C)CC3)cc1 (stereo not drawn) | . | 90.3
CCCCS(=O)c1sc2nc(-c3cccs3)cc(-c3ccccc3)c2c1N (stereo not drawn) | 8.0 | 12.5*
C=CCn1c(O)c(N=O)c2ccccc21 | 6.0 | 76.5
CC(C)OC(=O)c1ccc2[nH]c3c(c2c1)CCCC3 | 10.0 | 33.7*
CCC(=O)N1c2ccccc2NC2=C(C(=O)CC(c3ccco3)C2)C1c1ccco1 (stereo not drawn) | -43.0 | 99.4
Cc1c(C(=O)c2ccncc2)c2ccccn2c1CCC#N | 8.0 | 70.6
CC1CN(S(=O)(=O)c2ccc(NC(=O)CCS(=O)(=O)c3ccccc3)cc2)CC(C)O1 (stereo not drawn) | 0.0 | 102.4
Cc1ccc(Cc2cn3cc(-c4ccc(F)cc4)nc3s2)cc1 | . | 95.8
CS(=O)(=O)c1sc(Br)c2c1C(=O)CCC2 | . | 100.6
O=C(NC1CCCCCC1)c1cccc2c1C(=O)N(C1CCCCC1)C2 | 13.0 | 101.7
N#C/C(=C\Nc1cccc(Cl)c1)S(=O)(=O)Cc1ccco1 | . | 85.3
N#CCc1nc(C23CC4CC(CC(C4)C2)C3)cs1 | -23.0 | 97.4
C(=Nc1cccnc1)c1ccccc1 | -17.0 | 102.7
O=C(C1CC(O)CN1S(=O)(=O)c1ccc2ccccc2c1)N1CCc2ccccc2C1 (stereo not drawn) | 0.0 | 101.2
O=C(NC1CCCCC1)N(Cc1nc2ccccc2c(=O)[nH]1)C1CCCC1 | 1.0 | 93.3
On1ccccc1=S | 11.0 | 0.4*
Cc1ccc(-c2c(CN3CCN(c4cccc(C)c4C)CC3)csc2C)cc1 | . | 104.7
SMILES | Sa helicase inh | Sa growth 42C
O=C(O)CNCC(O)Cn1c2ccccc2c2ccccc21 (stereo not drawn) | 22.0 | 109.6
OC(CNCc1ccccc1)Cn1c2ccc(Cl)cc2c2cc(Cl)ccc21 (stereo not drawn) | -2.0 | -0.9*
O=C(Nc1ccc(N2CCCCC2)cc1)c1ccc2nonc2c1 | . | 108.6
COC(=O)CSc1nnc2sc3ccccc3n12 | 13.0 | 101.7
CCn1c2ccccc2c2cc(N3C(=O)C=CC3=O)ccc21 | . | 3.8*
CCCCCN1C(C(=O)c2ccccc2)=C(OC(=O)CC)c2ccccc2S1(=O)=O | . | -0.5*
CC1SC(=N)N(c2ncc(Cc3ccccc3Cl)s2)C1=O (stereo not drawn) | 1.0 | -1.0*
O=C(O)CCc1ccc(Br)cc1 | 13.0 | 85.0
C[N+]1(CC(=O)OC2CCCCCCCCCCC2)CCCC1 | 13.0 | 19.9*
O=C(OCc1ccccc1Cl)c1ccc2c(=O)n3c(nc2c1)CCC3 | 14.0 | 83.5
COC(=O)Cc1c(C(=O)OC)sc(N)c1C(=O)OC | 3.0 | 91.9
Cc1ccc(C)n1-c1ccc(SCC(=O)O)cc1 | 42.0* | 89.0
COc1cc(C2c3c(-c4cc(C)ccc4O)n[nH]c3C(=O)N2Cc2ccco2)cc(OC)c1OC (stereo not drawn) | . | 107.2
O=C(CSc1nc(-c2cccc(Cl)c2)nc2cc(=O)[nH]n12)Nc1ccccc1 | . | 88.6
CCN(CC)CCNC(=O)Cn1ncc2c3ccccc3n(Cc3ccc(Cl)cc3)c2c1=O | . | 108.1
FC(F)(F)c1ccc2nc(SCc3ccc(Br)cc3)[nH]c2c1 | . | 6.8*
O=C(NCCc1ccc(Cl)cc1)c1ccc(CS(=O)Cc2cccc(Cl)c2)o1 (stereo not drawn) | . | 7.4*
O=C(CSc1nc2c([nH]c3ccccc32)c(=O)n1-c1cccc(Cl)c1)NCC1CCCO1 (stereo not drawn) | . | 113.3
CCc1[nH]c(=S)c(C#N)c(-c2ccccc2)c1C(=O)OC | 2.0 | 122.5
CCNC(=O)/N=C1\NC(=O)C(C(C)C)O1 (stereo not drawn) | -7.0 | 86.3
CCN(Cc1nc(-c2ccccc2)no1)C(=O)c1ccc2c(c1)OCO2 | 2.0 | 110.3
CN(C)S(=O)(=O)c1ccc(C(=O)NC2CC(=O)N(c3ccc4c(c3)OCCO4)C2)cc1 (stereo not drawn) | . | 102.7
CCn1c2ccccc2c2cc(C(N)=O)ccc21 | 10.0 | 86.2
c1ccc(-c2nn(-c3ccccc3)c3c2cnc2ccccc23)cc1 | 13.0 | 109.3
CC(=O)Nc1ccc(Oc2cc(C#N)c(C#N)cc2N2CCOCC2)cc1 | 13.0 | 94.8
SMILES | Sa helicase inh | Sa growth 42C
CC(C)c1ccc(NC(=O)Cn2cccc2)cc1 | 13.0 | 102.8
CC1CC(=O)C2=C(C1)Nc1ccccc1N(C(=O)COc1ccccc1)C2c1ccco1 (stereo not drawn) | 17.0 | 97.9
O=C(/C=C/C=C/c1ccccc1)c1ccncc1 | 0.0 | 1.0*
O=C1OC(c2ccccc2)=C/C1=C/c1ccc(Cl)cc1 | 15.0 | 100.2
CCn1c(C(=O)NCCCc2ccccc2)cc2oc3ccccc3c21 | -9.0 | 107.1
COc1ccc(Cc2nnc(N)o2)cc1OC | . | 87.3
CSc1cccc(-c2nnc(NC(=O)c3ccc4c(c3)OCCO4)o2)c1 | . | 7.7*
O=C(Nc1ccc2ccccc2c1)c1ccco1 | . | 98.0
Cc1ccc2c(CSCc3c(C)noc3C)cc(=O)oc2c1 | -15.0 | 97.7
CCOc1ccc(NC(=O)c2ccc3c(c2)c(C)c(C)n3Cc2ccc(F)cc2)cc1 | . | 117.5
CCN1CCN(C(c2ccc(C)cc2)c2sc3nc(-c4ccco4)nn3c2O)CC1 (stereo not drawn) | . | 115.5
N#CC(C#N)=NNc1ccc(F)cc1C(F)(F)F | -9.0 | -0.7*
CCNC(=O)Nc1nc2ccccc2s1 | -15.0 | 115.4
S=c1nc2ccccc2c2nc(COc3ccccc3Br)[nH]n12 | -13.0 | 0.6*
CC[C@@H]1OC(=O)C[C@H](O)[C@@H](C)[C@@H](O[C@@H]2O[C@H](C)[C@@H](O[C@H]3C[C@@](C)(O)[C@@H](O)[C@H](C)O3)[C@H](N(C)C)[C@H]2O)[C@@H](C=O)C[C@@H](C)C(=O)/C=C/C(C)=C\[C@@H]1CO[C@H]1O[C@@H](C)[C@H](O)[C@H](OC)[C@@H]1OC | . | -1.0*
CCCCC(=O)OC1=C(C(=O)c2ccccc2)N(CCC)S(=O)(=O)c2ccccc21 | . | 4.0*
COc1cc(C=C2C(=O)NC(=O)NC2=O)cc(Br)c1OCc1c(C)no[n+]1[O-] | -12.0 | 96.4
CCCCC/C=C/CCC(=O)N[C@H]1[C@H](Oc2c3cc4cc2Oc2ccc(cc2Cl)[C@@H](O[C@@H]2O[C@H](CO)[C@@H](O)[C@H](O)[C@H]2NC(C)=O)[C@@H]2NC(=O)[C@H](NC(=O)[C@@H]4NC(=O)[C@H]4NC(=O)C(Cc5ccc(c(Cl)c5)O3)NC(=O)[C@H](N)c3ccc(O)c(c3)Oc3cc(O)cc4c3)c3ccc(O)c(c3)-c3c(OC4O[C@H](CO)[C@@H](O)[C@H](O)[C@@H]4O)cc(O)cc3[C@@H](C(=O)O)NC2=O)O[C@H](CO)[C@@H](O)[C@@H]1O (stereo partly drawn) | . | -0.1*
CCC(=O)Oc1ccc(/C=C(\C#N)c2nc3ccccc3[nH]2)cc1OC | . | 87.2
NC(=S)N1N=C(c2ccc(Cl)cc2)CC1c1ccco1 (stereo not drawn) | -11.0 | 85.7
Cc1cccc(OC(=O)c2cc(-c3ccc4c(c3)OCCO4)on2)c1 | . | 1.8*
Cc1cc(NC(=O)c2ccc3c(c2)N(Cc2cccc(Cl)c2)C(=O)c2ccccc2S3=O)ccc1Br (stereo not drawn) | . | 114.4
Oc1nc2c(Cl)c(Cl)c(Cl)cc2o1 | 30.0 | -1.2*
CNc1ccc2cccc(O)c2n1 | 13.0 | 0.4*
O=c1cc(-c2ccccc2)cc(-c2ccccc2)n1O | . | 78.7
Cc1cc(C)n(C(C)CC(=O)Nc2cccc(C(F)(F)F)c2)n1 (stereo not drawn) | . | 82.1
O=C1NC(=O)/C(=C\C=C\c2ccccc2)S1 | 7.0 | .
